# Out of some 290,000 compounds screened, about 27,000 (9.3%) were called active. Many of the other results were omitted from the sample, so actives are more common in it than they were. Unmarked numbers belong to inactive results. No stated cut-off is given here; in the data, active means inhibition mostly above about 28% (no sharp cut-off); inactive means mostly below about 43%.
# Assay: A qHTS for Small Molecule Inhibitors of Shiga Toxin; further: 0% is about no effect
# Conditions: Vero cells, Shiga toxin protein synthesis inhibition reporter; at 38.7 µM, stronger effect = higher value
row,Structure (SMILES),inhibition
1,CCc1ccc(N2CC(C(=O)Nc3ccc(S(=O)(=O)Nc4nccs4)cc3)CC2=O)cc1 (centres undefined),16.7%
2,COc1ccc(S(=O)(=O)NC(C)C(=O)N2CCCCCC2)cc1 (centres undefined),-16.1%
3,CCCCCN1CC(O)=C(c2nc(-c3ccc(Cl)cc3)cs2)C1=N,23.2%
4,COc1cnc(-c2ccccn2)nc1Oc1ccc(C(C)(C)C)cc1,1.11%
5,CCCCC(CC)C(=O)Nc1ccc(Cl)cn1 (centres undefined),6.98%
6,Cc1cccc(-n2c(C)cc(/C=N\NC(=O)c3cccs3)c2C)c1,85.9% (active)
7,CCc1cccc(NC(=S)N(CCN(C)C)C2CCN(C(C)C)CC2)c1,-1.09%
8,NC(=O)CC(NC(=O)Cc1ccc(Br)cc1)c1ccc(NC2CC3CCC2C3)c([N+](=O)[O-])c1 (centres undefined),60%
9,O=C(CSc1nc2ccccc2o1)N/N=C/c1ccccc1C(=O)O,41.2%
10,COc1cccc(NC(=O)C(=O)c2cn(CC(=O)N3CCOCC3)c3ccccc23)c1,92.3% (active)
11,CC(=O)NC1CCN(CC(=O)Nc2nccs2)CC1,-3.57%
12,COc1ccc(OCCCCN2CCC(C)CC2)cc1,-6%
13,O=C(c1cc(-c2ccc(Cl)cc2)on1)N1CCN(c2ccccc2)CC1,67.5% (active)
14,CCOC(=O)C1(Cc2ccccc2C)CCCN(S(C)(=O)=O)C1 (centres undefined),-1.22%
15,Cc1ccc(OCC(=O)Nc2ccc3oc(=O)ccc3c2)cc1C,-5.7%
16,CCn1cc(C(=O)OCC(=O)Nc2cccc(C)c2)c(=O)c2ccc(C)nc21,12.3%
17,CC(OC(=O)c1ccc2ccccc2n1)C(=O)c1ccccc1 (centres undefined),86.7% (active)
18,Cc1cccc(CCNC(=O)Cn2ncc3c([nH]c4ccc(C)cc43)c2=O)c1,15.3%
19,Cc1ccc(OCC(=O)Nc2ccc(-c3nc4ncccc4o3)cc2)cc1,2.45%
20,C/C(=N\NC(=O)COc1c(C)cccc1C)c1cccs1,23.6%
21,COc1ccccc1OCCCC(=O)Nc1ccc2c(c1)OCCO2,20.5%
22,CC(=O)c1c(C)oc2ccc(NS(=O)(=O)c3ccccc3)cc12,-6.31%

row,Structure (SMILES),inhibition
1,O=C(/C=C/c1ccco1)NC(=S)N1CCCCC1,47.5% (active)
2,O=C(CN1CCN(c2ccccn2)CC1)NCc1cccs1,-22.2%
3,Cc1ccc(C(=O)NC(=S)Nc2ccccc2C)cc1,97.5% (active)
4,CCC(NC(=O)c1ccccc1NC(=O)c1ccccc1)C(=O)NNC(=O)CSc1nc2ccccc2o1 (centres undefined),23.3% (active)
5,O=C(Nc1ccc(NC(=O)c2cccs2)cn1)c1ccco1,27.3%
6,O=C(O)c1cc2c(cc1NC(=O)c1c(F)cccc1Cl)OCCCO2,-14.4%
7,COc1ccc(/C=C/C(=O)Nc2cccnc2)cc1OC,51.8% (active)
8,Cc1ccccc1C(=O)N1CCN(c2ccc(NC(=O)c3cccs3)cc2)CC1,-18.3%
9,COc1ccc(C23NCCN2C(=O)c2ccccc23)cc1 (centres undefined),-8.39%
10,CCS(=O)(=O)C1=NSC2=NC(=O)/C(=C\c3ccc(OS(=O)(=O)c4ccccc4)cc3)C(=N)N21,14.7%
11,Cc1ccc(S(=O)(=O)N2CCCC(C(=O)N3CCN(C)CC3)C2)cc1 (centres undefined),-6.59%
12,COc1ccc(NC(=S)N2N=CCC2c2ccccc2)cc1 (centres undefined),88.7% (active)
13,Cc1nn(C)c(C)c1C(C)NC(=O)c1ccc(OC2CCN(Cc3ccccn3)CC2)cc1 (centres undefined),8.35%
14,CCn1c2ccc(F)cc2c2nnc(SCCN3CCOCC3)nc21,-3.64%
15,CC1CCCC(C)N1/N=C/c1ccccc1OC(F)F (centres undefined),-12.3%
16,CCS(=O)(=O)Nc1ccc(C2=NN(C(C)=O)C(c3cccs3)C2)cc1 (centres undefined),12.4%
17,O=C(O)CSc1nnc(-c2ccc3c(c2)OCO3)n1-c1ccccc1,37%
18,O=C(NCc1cccc(Cl)c1)C1CCC(=O)N(C2CC2)C1 (centres undefined),1.78%
19,Cc1nn(-c2ccccn2)c2c1C(c1ccncc1)C1=C(CC(C)(C)CC1=O)N2 (centres undefined),-3.23%
20,COc1ccc(O)c(/C=N/N=C/c2cccc([N+](=O)[O-])c2)c1,1.13%
21,CC(=C1C(=O)c2ccccc2C1=O)N1CCN(c2ccccn2)CC1,2.68%
22,COc1ccc(NC(=O)CN2C(=O)CSc3ccc(S(=O)(=O)N4CCC(C)CC4)cc32)cc1,1.63%

row,Structure (SMILES),inhibition
1,O=C(OCc1ccc(-c2ccccc2)cc1)c1cccc(O)c1,80.8% (active)
2,CCc1cccc(C)c1N1C(=O)CN(Cc2ccccc2)C1=S,-3.04%
3,Cc1cccc(OCC(=O)Nc2ccc(C(=O)O)cc2NC(=O)COc2cccc(C)c2)c1,-5.8%
4,C/C(N)=C(/C#N)C(=O)COC(=O)c1cc(-c2ccccc2)nc2ccc(Br)cc12,-3.47%
5,O=C(C1CCCO1)N1CCN(C(=S)Nc2cccc(Cl)c2)CC1 (centres undefined),-2.49%
6,CC1(C)Cc2cccc(OCC(=O)NCc3ccccc3)c2O1,21.1%
7,CC(NCc1cccs1)C(=O)Nc1cc(Cl)cc(Cl)c1 (centres undefined),24.3%
8,Cc1nc2ccccc2cc1C(=O)N/N=C/c1ccc([N+](=O)[O-])cc1,-4.74%
9,N#Cc1ccccc1S(=O)(=O)N1CCN(C(=O)c2cc(-c3ccccc3)nn2-c2ccccc2)CC1,15.4%
10,Cc1cccc(NC(=O)c2ccc3c(=O)n(CC4CCCO4)c(=S)[nH]c3c2)c1 (centres undefined),-1%
11,Cc1ccc(S(=O)(=O)N2CCC3(CC2)OCCO3)c(C)c1,19.9%
12,COC(=O)c1sc2ncccc2c1OCc1ccc(Cl)cc1Cl,6.72%
13,CC(C)C(OC(=O)c1cccs1)C(=O)NC1CCCCC1 (centres undefined),8.34%
14,Cc1nc(-c2ccc(NC(=O)c3cccs3)cc2)cs1,45.3% (active)
15,CCn1c(SCC(=O)N/N=C/c2ccncc2)nc2ccccc21,-2.17%
16,Cc1cc(Cl)ccc1OCc1nc(-c2ccncc2)no1,129% (active)
17,CCOC(=O)C(Cc1ccc(N)cc1)N1C(=O)c2ccccc2C1=O (centres undefined),7.65%
18,COc1ccccc1CSc1ncc(-c2ccc([N+](=O)[O-])cc2)[nH]1,54.5% (active)
19,Cc1oc(-c2ccccc2F)nc1CS(=O)CC(=O)NCCN1CCCCC1C (centres undefined),-8.05%
20,Cc1cccc(CS(=O)(=O)c2ncc(Cl)c(C(=O)Nc3ccc(F)cc3)n2)c1,53.3% (active)

# From PubChem BioAssay AID2315 (National Center for Advancing Translational Sciences (NCATS), 2010)
